“And” between values parts separate entries of the source, which are not always exact repeats. Equal values may be shown once. A structure can be active in one record and inactive in another. The source made the active and inactive calls. Entries that show only a call come without a potency. Unless noted, calls follow the shape of the dose curve; as a rule, active = well fitted curve in the direction sought with a large enough effect in the repeat runs; inconclusive = weak or mixed curves; inactive = no such curve, though single readings can be large; an effect the other way counts as inactive or inconclusive.
Key:
[1] = qHTS assay to identify small molecule antagonists of the thyroid receptor (TR) signaling pathway - cell viability counter screen (AID 743064); also: nearly all actives have a fitted effect of over 50% in size; also: potency is read from the fitted curve at half-maximal effect
In short: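 Counter screen for cytotoxicity: compound plus T3 (1 nM final) on GH3.TRE-Luc cells, 23.5 h at 37 °C, then fluorescence viability readout with CellTiter-Fluor.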

[2] = qHTS assay to identify small molecule antagonists of the thyroid receptor (TR) signaling pathway (AID 743065); also: nearly all actives have a fitted effect of over 55% in size; also: potency is read from the fitted curve at half-maximal effect
In short: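 Antagonism measured as loss of luciferase signal in GH3 cells stably carrying a TRE-luciferase reporter, co-treated with compound and T3 (1 nM final) for 23.5 h at 37 C. Viability was read in the same well by CellTiter-Fluor.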

[3] = tested on: thyroid hormone receptor (rat, GH3 cells); assay: qHTS assay to identify small molecule agonists of the thyroid receptor (TR) signaling pathway (AID 743066; calls by dose curve)
[4] = molecular target: Estrogen receptor (Homo sapiens) (UniProt P03372); assay: qHTS assay to identify small molecule antagonists of the estrogen receptor alpha (ER-alpha) signaling pathway (AID 743069; active = well fitted curve in the direction sought with a large enough effect in the signal ratio in the repeat runs, not every such curve was filed as active; inconclusive = weak or mixed curves, or effect the other way; inactive = no such curve, though single readings can be large or run the other way; the % refers to the signal ratio)
In short: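 Fluorescence intensity from a beta-lactamase FRET substrate served as the read-out. Cells: HEK293 with stably integrated ER-alpha-UAS-bla reporter. Agonist 17beta-estradiol was co-added with compounds; incubation 18 hr at 37C, substrate 2 hr at room temperature.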

[5] = qHTS assay to identify small molecule antagonists of the estrogen receptor alpha (ER-alpha) signaling pathway - cell viability counter screen (AID 743074; calls by dose curve; also: nearly all actives have a fitted effect of over 45% in size; also: potency is read from the fitted curve at half-maximal effect)
[6] = molecular target: Estrogen receptor (Homo sapiens) (UniProt P03372); assay: qHTS assay to identify small molecule agonists of the estrogen receptor alpha (ER-alpha) signaling pathway (AID 743075; calls by dose curve; also: potency is read from the fitted curve at half-maximal effect)
[7] = molecular target: Estrogen receptor (Homo sapiens) (UniProt P03372); assay: qHTS assay to identify small molecule agonists of the estrogen receptor alpha (ER-alpha) signaling pathway using the BG1 cell line (AID 743079); also: nearly all actives have a fitted effect of over 20% in size; also: potency is read from the fitted curve at half-maximal effect
[8] = qHTS assay to identify small molecule antagonists of the estrogen receptor alpha (ER-alpha) signaling pathway using the BG1 cell line (AID 743080; calls by dose curve; also: nearly all actives have a fitted effect of over 25% in size; also: potency is read from the fitted curve at half-maximal effect)
In short: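 Antagonist mode: compounds in DMSO were pinned onto BG1-Luc-4E2 cells alongside 17beta-estradiol agonist, incubated 21.5 h, and ERE-driven luciferase measured with ONE-Glo. Cytotoxicity was multiplexed using CellTiter-Fluor fluorescence.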

[9] = qHTS assay to identify small molecule antagonists of the estrogen receptor alpha (ER-alpha) signaling pathway using the BG1 cell line - cell viability counter screen (AID 743081);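 also: compound given together with 17beta-estradiol as the ER stimulus; series mostly up to about 70 µM; nearly all actives have a fitted effect of over 45% in size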
[10] = molecular target: Aromatase (Homo sapiens) (UniProt P11511); assay: qHTS assay to identify aromatase inhibitors (AID 743083); also: series mostly up to about 70 µM; nearly all actives have a fitted effect of over 55% in size
[11] = qHTS assay to identify aromatase inhibitors - cell viability counter screen (AID 743084);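 also: cells stimulated with testosterone during compound exposure; nearly all actives have a fitted effect of over 55% in size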
[12] = molecular target: Aryl hydrocarbon receptor (Homo sapiens) (UniProt P35869); assay: qHTS assay to identify small molecule that activate the aryl hydrocarbon receptor (AhR) signaling pathway (AID 743085);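 also: HG2L7.5c1 human HepG2 liver cells with stably integrated DRE-driven firefly reporter; series mostly up to about 70 µM; nearly all actives have a fitted effect of over 15% in size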
In short: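 Measured in HG2L7.5c1 cells: CellTiter-Fluor signal (30 min incubation, 37C) for viability, then luciferase luminescence (30 min, room temperature). Compound contact time was 24 h at 37C, following a 5 h pre-incubation.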

[13] = qHTS assay to identify small molecule that activate the aryl hydrocarbon receptor (AhR) signaling pathway - cell viability counter screen (AID 743086);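 also: HepG2 liver cells carrying the AhR DRE luciferase reporter; series mostly up to about 70 µM; nearly all actives have a fitted effect of over 45% in size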
In short: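 Cytotoxicity counter screen: CellTiter-Fluor signal (30 min, 37 C) in 4000 HepG2 cells/well carrying the DRE-luciferase reporter, following 24 h compound exposure at 37 C.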

[14] = molecular target: Peroxisome proliferator-activated receptor gamma (Homo sapiens) (UniProt P37231); assay: qHTS assay to identify small molecule agonists of the peroxisome proliferator-activated receptor gamma (PPARg) signaling pathway (AID 743094; active = well fitted activation curve with a large enough effect in the signal ratio in the repeat runs, not every such curve was filed as active; inconclusive = weak or mixed curves, or effect the other way; inactive = no such curve, though single readings can be large or run the other way; the % refers to the signal ratio)
In short: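 Reporter activation was scored by fluorescence of cleaved LiveBLAzer B/G substrate (1 h, room temperature) in PPARg-bla HEK293H cells previously treated 17 h at 37C with DMSO-dissolved compounds.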

[15] = molecular target: Peroxisome proliferator-activated receptor gamma (Homo sapiens) (UniProt P37231); assay: qHTS assay to identify small molecule antagonists of the peroxisome proliferator-activated receptor gamma (PPARg) signaling pathway (AID 743191; calls by dose curve; also: series mostly up to about 63 µM; nearly all actives have a fitted effect of over 30% in size)
In short: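 Beta-lactamase reporter under UAS control in HEK293H PPARg-bla cells; compound treatment 17 h at 37C. Read-out: fluorescence intensity after 1 h room-temperature incubation with LiveBLAzer B/G FRET substrate.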

[16] = qHTS assay to identify small molecule antagonists of the peroxisome proliferator-activated receptor gamma (PPARg) signaling pathway - cell viability counter screen (AID 743194); conditions: Potency: co-treated with 50 nM rosiglitazone; also: nearly all actives have a fitted effect of over 55% in size
In short: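 Viability was measured as CellTiter-Glo luminescence in GeneBLAzer PPARg UAS-bla HEK293H cells. These cells had been exposed 17 h at 37 C to compounds together with rosiglitazone at 50 nM final, with the beta-lactamase readout taken in the same wells.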

[17] = qHTS assay for small molecule agonists of the antioxidant response element (ARE) signaling pathway (AID 743202; active = well fitted activation curve with a large enough effect in the signal ratio in the repeat runs, not every such curve was filed as active; inconclusive = weak or mixed curves, or effect the other way; inactive = no such curve, though single readings can be large or run the other way; the % refers to the signal ratio; also: potency is read from the fitted curve at half-maximal effect)
In short: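 Beta-lactamase reporter activity, read as fluorescence intensity, reflects ARE/Nrf2 pathway induction in HepG2 cells after 16 h compound exposure at 37 C; substrate loading was 2 h at room temperature.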

[18] = qHTS assay for small molecule agonists of the antioxidant response element (ARE) signaling pathway - cell viability counter screen (AID 743203; calls by dose curve; also: nearly all actives have a fitted effect of over 55% in size)
In short: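 Viability counter screen: stably transfected ARE-bla HepG2 line, 16 hrs compound exposure at 37C/5% CO2, ATP-based CellTiter-Glo luminescence measured in the reporter wells.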

[19] = qHTS assay for small molecule activators of the heat shock response signaling pathway - cell viability counter screen (AID 743209); also: nearly all actives have a fitted effect of over 50% in size
In short: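 Viability of HSE-bla HeLa cells is measured with CellTiter-Glo in the wells already used for the reporter read. Compound exposure lasts 5 h at 37 C, and luminescence is read after 30 min at room temperature.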

[20] = qHTS assay for small molecule activators of the heat shock response signaling pathway (AID 743210; active = well fitted activation curve with a large enough effect in the signal ratio in the repeat runs, with a control signal flat, not every such curve was filed as active; inconclusive = weak or mixed curves; the % refers to the signal ratio;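 also: HeLa cells with beta-lactamase reporter driven by heat shock elements; series mostly up to about 63 µM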)
In short: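 Fluorescence from a cleaved B/G FRET substrate (2.5 h, room temp) reports HSE-driven beta-lactamase in HeLa cells treated 5 h at 37 C with DMSO-dissolved compounds.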

Chain of Aryl hydrocarbon receptor (Homo sapiens) (P35869 whole entry, looked up): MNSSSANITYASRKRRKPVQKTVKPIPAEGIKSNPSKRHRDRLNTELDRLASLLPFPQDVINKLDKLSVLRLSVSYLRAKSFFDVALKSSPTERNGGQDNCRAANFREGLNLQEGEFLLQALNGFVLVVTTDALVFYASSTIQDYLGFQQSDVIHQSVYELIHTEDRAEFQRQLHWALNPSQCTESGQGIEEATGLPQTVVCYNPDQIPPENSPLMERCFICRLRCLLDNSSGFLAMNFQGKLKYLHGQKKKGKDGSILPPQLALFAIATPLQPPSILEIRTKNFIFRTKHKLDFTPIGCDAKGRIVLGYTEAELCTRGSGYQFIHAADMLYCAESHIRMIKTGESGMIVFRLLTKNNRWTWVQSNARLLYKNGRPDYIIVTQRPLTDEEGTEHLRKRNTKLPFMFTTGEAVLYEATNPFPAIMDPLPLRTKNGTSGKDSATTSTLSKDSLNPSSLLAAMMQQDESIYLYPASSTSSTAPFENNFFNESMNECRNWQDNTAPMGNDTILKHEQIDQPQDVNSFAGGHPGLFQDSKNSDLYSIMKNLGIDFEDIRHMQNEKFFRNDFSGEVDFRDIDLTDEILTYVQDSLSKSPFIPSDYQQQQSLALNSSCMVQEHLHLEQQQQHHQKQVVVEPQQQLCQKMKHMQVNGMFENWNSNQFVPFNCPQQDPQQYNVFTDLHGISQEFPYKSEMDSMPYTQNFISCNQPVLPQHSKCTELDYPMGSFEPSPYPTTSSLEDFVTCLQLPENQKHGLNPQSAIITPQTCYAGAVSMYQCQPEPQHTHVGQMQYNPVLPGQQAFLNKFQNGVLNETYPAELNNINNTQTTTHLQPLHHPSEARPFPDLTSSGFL
Chain of Aromatase (Homo sapiens) (P11511 whole entry, looked up): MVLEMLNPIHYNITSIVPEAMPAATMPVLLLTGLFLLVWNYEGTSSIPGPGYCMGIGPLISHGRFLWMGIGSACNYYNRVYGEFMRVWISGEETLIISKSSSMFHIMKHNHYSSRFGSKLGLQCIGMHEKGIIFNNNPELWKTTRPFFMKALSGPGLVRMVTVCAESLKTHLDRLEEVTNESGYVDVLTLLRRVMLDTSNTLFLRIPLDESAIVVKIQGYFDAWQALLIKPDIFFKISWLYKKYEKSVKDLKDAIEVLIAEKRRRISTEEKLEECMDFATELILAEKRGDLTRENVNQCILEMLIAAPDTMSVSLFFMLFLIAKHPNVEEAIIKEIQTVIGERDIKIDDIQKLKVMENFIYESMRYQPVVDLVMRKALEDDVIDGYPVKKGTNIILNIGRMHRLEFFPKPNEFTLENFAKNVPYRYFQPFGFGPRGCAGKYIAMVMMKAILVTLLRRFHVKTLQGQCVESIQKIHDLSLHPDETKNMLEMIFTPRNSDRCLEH
Chain of Estrogen receptor (Homo sapiens) (P03372 whole entry, looked up): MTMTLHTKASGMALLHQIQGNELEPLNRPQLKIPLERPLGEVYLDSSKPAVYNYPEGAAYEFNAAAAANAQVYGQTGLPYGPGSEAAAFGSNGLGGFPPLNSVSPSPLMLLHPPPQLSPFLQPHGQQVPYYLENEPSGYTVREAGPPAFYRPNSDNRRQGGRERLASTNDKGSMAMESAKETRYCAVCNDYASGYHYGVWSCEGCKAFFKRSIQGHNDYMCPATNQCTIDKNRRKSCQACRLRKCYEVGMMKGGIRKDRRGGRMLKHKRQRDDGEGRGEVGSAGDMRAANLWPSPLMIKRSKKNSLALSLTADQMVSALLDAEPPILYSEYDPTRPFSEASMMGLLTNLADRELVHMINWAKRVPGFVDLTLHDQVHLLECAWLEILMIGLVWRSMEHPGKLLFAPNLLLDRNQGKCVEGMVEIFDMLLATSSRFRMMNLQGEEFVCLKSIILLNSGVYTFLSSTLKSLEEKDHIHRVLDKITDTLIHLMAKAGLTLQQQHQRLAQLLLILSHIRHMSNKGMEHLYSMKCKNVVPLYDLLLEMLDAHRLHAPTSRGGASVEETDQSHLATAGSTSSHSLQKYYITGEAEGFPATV
Chain of Peroxisome proliferator-activated receptor gamma (Homo sapiens) (P37231 whole entry, looked up): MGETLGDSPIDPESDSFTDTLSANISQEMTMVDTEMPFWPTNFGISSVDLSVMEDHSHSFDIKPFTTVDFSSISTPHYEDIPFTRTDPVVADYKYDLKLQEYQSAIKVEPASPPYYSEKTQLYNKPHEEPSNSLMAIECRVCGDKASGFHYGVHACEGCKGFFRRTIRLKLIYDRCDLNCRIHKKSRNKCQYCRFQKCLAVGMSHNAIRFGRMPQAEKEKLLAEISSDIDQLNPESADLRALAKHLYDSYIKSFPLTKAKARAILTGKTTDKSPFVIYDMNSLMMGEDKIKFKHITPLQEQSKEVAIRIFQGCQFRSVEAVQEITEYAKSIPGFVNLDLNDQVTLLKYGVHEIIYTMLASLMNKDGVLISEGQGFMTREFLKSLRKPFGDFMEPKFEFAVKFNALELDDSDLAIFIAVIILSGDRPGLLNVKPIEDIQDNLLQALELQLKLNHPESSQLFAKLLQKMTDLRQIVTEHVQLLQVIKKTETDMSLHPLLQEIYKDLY

SMILES | Potency [1] | Potency [2] | Potency [3] | Potency [4] | Potency [5] | Potency [6] | Potency [7] | Potency [8] | Potency [9] | Potency [10] | Potency [11] | Potency [12] | Potency [13] | Potency [14] | Potency [15] | Potency [16] | Potency [17] | Potency [18] | Potency [19] | Potency [20]
CC(C)(C)NCC(O)c1ccccc1Cl (stereo not given) | inactive | inactive | inactive | inactive | inactive | inactive | inactive | inactive | inactive | inactive | inactive | inactive | inactive | inactive | inactive | inactive | inactive | inactive | inactive | inactive
CC(C)OC(=O)Cc1ccccc1 | inactive | inactive | inactive | inactive | inactive | inactive | inactive | inactive | inactive | inactive | inactive | inactive | inactive | inactive |  | inactive |  | inactive | inactive | inactive
CCCCCBr | inactive | inactive | inactive | inactive | inactive | inactive | inactive | inactive | inactive | inactive | inactive | inactive | inactive | inactive | inactive | inactive |  | inactive | inactive | inactive
FC(Cl)(Cl)C(F)(Cl)Cl | inactive | inactive | inactive | inactive | inactive | inactive | inactive | inactive | inactive | inactive | inactive |  | inactive |  |  | inactive |  | inactive |  | inactive
O=CC=O | inactive | inactive | inactive | inactive | inactive | inactive | inactive and 28.1 µM (active) | inactive | inactive | inactive | inactive | inactive | inactive | inactive | inactive | inactive | inactive | inactive | inactive | inactive
O=C(Cc1ccccc1)OCCc1ccccc1 | inactive | inactive | inactive | inactive | inactive | inactive | inactive | inactive | inactive | inactive | inactive | inactive | inactive | inactive |  | inactive | inactive | inactive | inactive | inactive
CCCCC1C(=O)NC(=O)N(C2CCCCC2)C1=O (stereo not given) | inactive | inactive | inactive | inactive | inactive | inactive | inactive | inactive | inactive | inactive | inactive | inactive | inactive | inactive |  | inactive | inactive | inactive | inactive | inactive
O=[N+]([O-])c1cc(Cl)c(Cl)cc1Cl | inactive | inactive | inactive | inactive | inactive | inactive | inactive | inactive | inactive | inactive | inactive | inactive | inactive | inactive |  | inactive |  | inactive | inactive | inactive
CCCBr | inactive | inactive | inactive | inactive | inactive | inactive | inactive | inactive | inactive | inactive | inactive | inactive | inactive | inactive |  | inactive | inactive | inactive | inactive | inactive
N#CC(C#N)=C(C#N)C#N | inactive | inactive | inactive | inactive | inactive | inactive | inactive | inactive | inactive | inactive | inactive | inactive | inactive | inactive | inactive | inactive | 7.17 µM (active) | inactive | inactive | inactive
CCCN(CCC)c1c([N+](=O)[O-])cc(C(C)C)cc1[N+](=O)[O-] | 61.1 µM (active) | 61.1 µM (active) | inactive | inactive | inactive | inactive | inactive |  | inactive | inactive | inactive | inactive | inactive | inactive | inactive | inactive |  | inactive | inactive | inactive
C=CCOC(=O)C(C)(C)OC(=O)c1cc(-n2c(=O)cc(C(F)(F)F)n(C)c2=O)ccc1Cl | inactive | inactive | inactive | inactive | inactive | inactive | inactive | 26.8 µM (active) | inactive | inactive | inactive | inactive | inactive | inactive | inactive | inactive |  | inactive | inactive | inactive
COc1cc(CC(C)N)c(OC)cc1Br (stereo not given) | 35.5 µM (active) and 23.7 µM (active) | 35.5 µM (active) and 23.7 µM (active) | inactive | inactive | inactive | inactive | inactive |  | inactive | inactive | inactive | inactive | inactive | inactive |  | inactive |  | inactive | inactive | inactive
CC(O)CN1CCN(CC(=O)[O-])CCN(CC(=O)[O-])CCN(CC(=O)[O-])CC1.[Gd+3] (stereo not given) | inactive | inactive | inactive | inactive | inactive and 21.3 µM (active) | inactive and 23.9 µM [inconclusive] (active) | inactive and 5.31 µM (active) | inactive | inactive | inactive | inactive | inactive | inactive | inactive |  | inactive | inactive | inactive | inactive | inactive

— PubChem BioAssay (Tox21)
